High-throughput results deposited in PubChem by several laboratories.
HUVEC tox TNFa: toxic to HUVEC cells under TNF alpha stimulation; cell count reduction, % at 2 µM; actives 0.17% (n = 93,000); HUVEC TNFalpha-stimulated, Hoechst cell count, imaging;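 active = cell count reduction exceeding the screen mean by over 5 SD, scaled to untreated wells per plate, cut at about 78% in these data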;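 note: cells counted after 24 h of TNF alpha exposure following the 1 h pretreatment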
S1P2 blocker: antagonists of human S1P2 receptor; cell-based S1P2 antagonist assay, inhibition at 5 uM; AID 736; actives 0.21% (n = 97,000); inhibition, % at 5 µM; in the data active = inhibition above about 45%;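 note: CRE beta-lactamase reporter cells expressing human S1P2 stimulated with S1P; 0% = agonist at EC80 alone and 100% = agonist plus reference antagonist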
Target sequence (O95136 whole entry, looked up): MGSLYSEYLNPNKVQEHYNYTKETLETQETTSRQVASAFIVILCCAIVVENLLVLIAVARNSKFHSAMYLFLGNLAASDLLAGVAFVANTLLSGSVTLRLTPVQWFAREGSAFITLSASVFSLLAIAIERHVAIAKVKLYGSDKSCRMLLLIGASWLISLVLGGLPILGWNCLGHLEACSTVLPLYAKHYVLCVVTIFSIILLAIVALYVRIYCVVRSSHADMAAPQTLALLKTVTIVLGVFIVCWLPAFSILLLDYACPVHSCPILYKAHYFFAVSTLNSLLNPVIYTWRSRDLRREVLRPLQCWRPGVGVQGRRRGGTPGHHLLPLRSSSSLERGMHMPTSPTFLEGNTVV
E-sel TNF inh: blocks E-selectin expression induced by TNF alpha; HUVEC TNFa-induced E-selectin immunofluorescence, high content; inhibition, % at 2 µM; actives 0.71% (n = 120,000);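 active = inhibition above the batch mean plus 3 SD, and confirmed as a hit on visual image review, cut at about 43% in these data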;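 note: 0% = TNF-stimulated DMSO wells and 100% = unstimulated control wells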
VCAM1 TNFa inh: reduces TNF alpha induced VCAM1 expression in HUVEC; actives 0.48% (n = 95,000); HUVEC TNFa-induced VCAM-1 immunofluorescence, high-content imaging; AID 802; inhibition, % at 2 µM;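 active = inhibition above the batch mean plus 3 SD, with images confirmed as a hit by eye, cut at about 37% in these data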;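 note: 0% = TNF-stimulated DMSO wells and 100% = unstimulated control wells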
cytoskel mod: cytoskeleton assembly modification. inhibition, % at 2 µM. actives 0.18% (n = 91,000). HUVEC TNFa F-actin phalloidin imaging, high content;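 active = inhibition above the batch mean plus 3 SD and confirmed as a hit by visual image inspection, cut at about 30% in these data, passing the limit was not always enough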
S1P2 ag: activates the human S1P2 receptor; O95136; activation, % at 4.5 µM; AID 729; S1P2-expressing cell line, agonist reporter read-out; actives 0.46% (n = 97,000); in the data active = activation above about 16%;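 note: 0% = vehicle low control and 100% = maximal reference agonist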
* marks the source's active call; other numbers are inactive results; u = inconclusive; x = no result shown. Hits are enriched below; roughly 1.6% of the tested compounds scored in any of these assays.

SMILES	HUVEC tox TNFa	S1P2 blocker	E-sel TNF inh	VCAM1 TNFa inh	cytoskel mod	S1P2 ag
Cn1c(-c2c(N)n(CCc3ccccc3)c3nc4ccccc4nc23)nc2ccccc21	-14	59*	-12	-20	2	-8
COc1ccc(-c2cc(C)nc(SCc3cccc(C(=O)O)c3)n2)cc1	x	x	69*	x	x	x
CCOC(=O)c1ccccc1NC(=O)c1ccc(N(C)S(C)(=O)=O)cc1	-5	-11	70*	-1	-5	-7
CC(C)CN(C(=O)COC(=O)Cc1c[nH]c2ccccc12)C1CCS(=O)(=O)C1 (stereo unspecified)	-25	8	x	-4	41	-4
Cc1ccc(C(=O)Nc2ccc(O)cc2C(=O)O)cc1	-9	-10	61*	-11	22	0
c1ccc(C2COC(c3cccs3)=N2)cc1 (stereo unspecified)	-8	11	28	15	26	-7
CCOC(=O)c1cnc2cc3c(cn2c1=O)CCCC3	-20	5	5	13	14	-5
COc1ccc(NS(=O)(=O)c2cccc(NC(=O)c3ccc(S(=O)(=O)N4CCCCCC4)cc3)c2)cc1	x	x	-14	x	x	x
CC(C)N1CCc2[nH]c(=S)[nH]c(=O)c2C1	x	x	-19	x	x	x
Cc1cc(C(=O)NCc2cc(C(=O)O)co2)co1	x	x	-13	x	x	x
Cn1cnnc1Sc1ccc(C(=O)NCCC23CC4CC(CC(C4)C2)C3)cc1[N+](=O)[O-]	x	x	-23	x	x	x
O=C(O)C1C2C=CC(O2)C1C(=O)Nc1ccc(S(=O)(=O)N2CCc3ccccc32)cc1 (stereo unspecified)	0	-11	12	14	2	-2
COc1ccc(N2C(=S)NC3N2C(=S)NC3(C)c2ccccc2)cc1 (stereo unspecified)	x	x	34	x	x	x
COc1cccc(C(=O)Nc2ccccc2F)c1	x	x	4	x	x	x
COC(=O)C1=C(C)OC(N)=C(C#N)C1c1ccccc1 (stereo unspecified)	-2	1	-17	-9	4	-4
Cc1ccccc1OCCCC(=O)Nc1ccc(N2CCOCC2)cc1	x	x	76*	x	x	x
COc1ccc(Cc2nnc(SCC(=O)NC3CCCC3)o2)cc1	-27	7	54*	16	4	-6
COc1ccc(NC(=O)Cn2nnc(C(=O)NCc3ccccc3OC)c2N)cc1Cl	9	47*	-16	19	-13	-7
Cc1ccc(CCC(=O)Nc2ncc(Cc3cccc(Cl)c3Cl)s2)o1	x	x	33	x	x	x
COc1ccccc1C(=O)Nc1nnn(C)n1	78*	3	x	53	-32	-10
CCN(CC)S(=O)(=O)c1ccc(NC(=O)C(C)N(c2ccc(OC)cc2)S(C)(=O)=O)cc1 (stereo unspecified)	100*	-6	7	u	u	-3
COc1ccc(C(=O)N/N=C/C2CC=CCC2)cc1OC (stereo unspecified)	x	x	-1	x	x	x
COc1cc(CN2CCN(c3ccc(C)cc3)CC2)cc([N+](=O)[O-])c1O	-7	2	100*	9	5	-1
CCOC(=O)Cc1csc(NC(=O)COc2ccc(N(C)S(=O)(=O)c3ccc(C)cc3)cc2)n1	76	-9	5	91*	-5	-7
CCn1nc(C(=O)Nc2ccc(S(=O)(=O)Nc3nccs3)cc2)c2ccccc2c1=O	11	9	61*	-25	2	-2
SMILES	HUVEC tox TNFa	S1P2 blocker	E-sel TNF inh	VCAM1 TNFa inh	cytoskel mod	S1P2 ag
Cn1c(=O)[nH]c(=O)c2c1nc(N1CCCCC1)n2CCCSc1nnnn1-c1ccccc1	x	x	89*	x	x	x
O=C1Oc2ccccc2C(=O)/C1=C/N1CCN(c2ccccc2F)CC1	x	x	-18	x	x	x
COc1ccc(S(=O)(=O)N2CCCC2C(=O)Nc2ccc(C)cc2)cc1 (stereo unspecified)	6	3	-9	97*	1	-5
Cc1ccccc1-n1nc(C(=O)c2cccs2)cc(-c2nc3ccccc3[nH]2)c1=N	-13	-12	-12	-9	23	24*
COC(=O)CS(=O)(=O)c1nnc([C@H](Cc2ccccc2)NC(=O)OC(C)(C)C)o1	19	23	31	32	25	-5
O=[N+]([O-])c1ccc(-c2nnc(CSc3nc(-c4ccccc4)nc4ccc(F)cc34)o2)cc1	x	-2	-5	x	x	-1
Cc1cc(/C=C2/SC(=S)N(c3cccc(Cl)c3)C2=O)c(C)n1-c1cccnc1	x	74*	x	x	x	-6
CCn1c2ccc(Cl)cc2c2nc3ccccc3nc21	4	-39	10	0	-8	43*
O=C(COC(=O)c1ccc(S(=O)(=O)Nc2ccccc2)cc1)NCCC1=CCCCC1	x	x	8	x	x	x
O=c1c2ccccc2c(C=Nc2cccc(S(=O)(=O)NCc3ccco3)c2)c(O)n1-c1ccc(Cl)cn1	x	x	9	x	x	x
C(=N\Nc1nc(Nc2ccccc2)nc(N2CCOCC2)n1)/c1c[nH]c2ccccc12	-4	47*	-7	25	10	-8
COc1ccc(/C=C/C(=O)NC(CCSC)C(=O)O)cc1 (stereo unspecified)	x	x	14	x	x	x
CC1N=C2c3ccccc3N=C(SCc3cc(=O)n4cc(Cl)ccc4n3)N2C1=O (stereo unspecified)	-12	-51	-1	5	13	25*
O=C1N/C(=N\N=C\c2ccc3ncccc3c2)SC1Cc1ccc(SC(F)F)cc1 (stereo unspecified)	-4	8	-8	-12	-12	-6
CC(C)(C)n1nnnc1CN1CCN2CCCC2C1 (stereo unspecified)	2	-2	-21	15	-26	-3
O=C(N/N=C/c1ccc(O)cc1)c1ccc(COc2cc(Cl)ccc2Cl)o1	-6	-1	96*	23	-40	-5
CCN1CCN(Cc2c(C)[nH]c3ccc(C(=O)OC)cc3c2=O)CC1	-26	-14	-15	96*	8	-5
COC(=O)/C(=C\Nc1ccc(Cl)c2ccccc12)c1ncc(C(F)(F)F)cc1Cl	-13	3	9	-10	7	-11
CCCCOC(=O)c1ccc(-c2ccc(/C=N/NC(=S)NCC)o2)cc1	-24	-38	2	-36	9	23*
Cc1ccc(/C=C2\SC(N)=NC2=O)s1	x	x	95*	x	x	x
Cn1cccc1Cc1nnc(SCC(=O)NC2CCCC2)n1-c1ccc(F)cc1	-31	0	-17	8	19	-2
Oc1ccc(Nc2nc(-c3ccc4ccccc4c3)cs2)cc1	-8	10	14	75*	18	-11
COc1cc(/C=C(/C#N)c2nc3ccccc3[nH]2)ccc1OCC(=O)Nc1ccccc1C(C)C	-7	2	14	-2	0	19*
CCc1nc2ccccc2c(C(=O)OCC(=O)Nc2cccc(S(=O)(=O)N3CCOCC3)c2)c1C	10	15	0	22	14	18*
Cc1ccc2ccccc2[n+]1CCCS(=O)(=O)[O-]	-13	4	x	4	14	-1
O=C1CC(=C2c3ccccc3-c3ccccc32)C(=O)N1CCN1CCN(c2cccc(Cl)c2)CC1	-14	0	-13	-2	8	-1
COc1cc(C2C(C#N)=C(N)Oc3c2oc(CO)cc3=O)cc(OC)c1OC (stereo unspecified)	-17	10	100*	12	8	-6
